Screening data: PubChem, several laboratories
An excerpt weighted towards active compounds, which were near 2.5% of everything screened.
G6PDH CS – L. mesenteroides G6PDH inhibitors, counter-screen for G6PDH-coupled screening assays, biochemical, Leuconostoc mesenteroides enzyme; glucose-6-phosphate dehydrogenase [Leuconostoc mesenteroides]; Purified L. mesenteroides G6PDH, diaphorase/resazurin coupled fluorescence, 45 min; inhibition, % at 5 µM; 0.12% of 200,000 active; AID 1020, 2008; in the data active = inhibition above about 50%
M18AAP inhibitor – PfM18AAP inhibitors, malaria aminopeptidase, primary screen, biochemical, QFRET, recombinant enzyme | H-Glu-NHMec fluorogenic cleavage | AID 1822, 2009 | inhibition, % at 7.35 µM | 1.2% of 290,000 active | M18 aspartyl aminopeptidase (Plasmodium falciparum 3D7);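 active = inhibition above the campaign mean inhibition over all tested compounds plus 3 SD, cut at about 28% in these data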;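 also: 0% = plate median of test compound wells and 100% = 2 mM ZnCl2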
p97 inhibitor – inhibitors of human p97 ATPase, primary screen, biochemical; Transitional endoplasmic reticulum ATPase (Homo sapiens), P55072; recombinant p97 ATPase, Kinase-Glo ATP luminescence, 3 h; inhibition, % at 8 µM; 0.42% of 220,000 active; in the data active = inhibition above about 15%;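 also: 0% = DMSO vehicle and 100% = wells lacking enzyme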
Target sequence (P55072 whole entry, looked up): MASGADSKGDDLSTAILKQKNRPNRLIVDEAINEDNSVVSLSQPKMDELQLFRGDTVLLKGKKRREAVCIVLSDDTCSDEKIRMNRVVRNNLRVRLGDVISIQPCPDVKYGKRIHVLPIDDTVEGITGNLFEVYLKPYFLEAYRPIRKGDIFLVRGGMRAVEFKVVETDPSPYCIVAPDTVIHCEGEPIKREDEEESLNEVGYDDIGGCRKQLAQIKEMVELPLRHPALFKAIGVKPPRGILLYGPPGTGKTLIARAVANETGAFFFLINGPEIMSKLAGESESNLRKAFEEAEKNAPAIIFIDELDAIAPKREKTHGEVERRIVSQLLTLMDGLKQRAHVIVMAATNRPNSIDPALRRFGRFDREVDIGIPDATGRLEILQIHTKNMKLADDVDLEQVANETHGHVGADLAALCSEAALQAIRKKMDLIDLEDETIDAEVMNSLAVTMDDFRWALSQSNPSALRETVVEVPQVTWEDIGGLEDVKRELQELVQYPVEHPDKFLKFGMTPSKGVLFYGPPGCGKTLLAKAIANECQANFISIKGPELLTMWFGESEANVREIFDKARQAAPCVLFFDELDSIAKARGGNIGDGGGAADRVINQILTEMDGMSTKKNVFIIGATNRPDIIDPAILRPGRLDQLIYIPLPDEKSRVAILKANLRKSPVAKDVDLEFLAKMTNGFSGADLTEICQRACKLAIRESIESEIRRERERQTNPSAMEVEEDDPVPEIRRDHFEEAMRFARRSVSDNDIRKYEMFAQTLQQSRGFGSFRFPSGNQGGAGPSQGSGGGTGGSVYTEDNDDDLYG
PHOSPHO1 inh – PubChem AID 1565 | inhibition, % at 13.3 µM | Phosphoethanolamine/phosphocholine phosphatase (Homo sapiens), Q8TCT1 | recombinant PHOSPHO1, absorbance phosphatase assay | 1.1% of 290,000 active; in the data active = inhibition above about 60%
SUMO HTRF inh – inhibitors of in vitro SUMOylation cascade, primary screen, biochemical, HTRF, uHTS; SUMO-conjugating enzyme UBC9 (Homo sapiens), P63279; HTRF SUMOylation assay, SAE1/SAE2 + UBC9; inhibition, % at 35 µM; 0.36% of 290,000 active; AID 2006, 2009; in the data active = inhibition above about 50%, passing the limit was not always enough; inconclusive = no clear call, values can overlap the other calls
HDAC3 inh – HDAC3 deacetylase inhibitors, primary screen, biochemical, fluorescence, cell-free homogeneous; inhibition, % at 8.3 µM; recombinant HDAC3, fluorogenic peptide/trypsin coupled; 0.15% of 320,000 active; Histone deacetylase 3 (Homo sapiens), O15379; in the data active = inhibition above about 26%, passing the limit was not always enough; inconclusive = no clear call, values can overlap the other calls
Numbers without * were called inactive; ? = inconclusive; nt = no result given.

SMILES	G6PDH CS	M18AAP inhibitor	p97 inhibitor	PHOSPHO1 inh	SUMO HTRF inh	HDAC3 inh
Cc1ccc(C(=O)n2nnc3ccccc32)cc1	nt	-1.0	1.5	nt	nt	96.7*
CC12CCC(=O)C=C1CCC1C2C(O)CC2(C)C1CCC2(O)C(=O)CO (centres undefined)	nt	0.9	nt	4.7	-2.3	-1.8
Clc1ccc(C2=Nc3cc(Cl)ccc3OC2)cc1	3.8	-3.0	0.3	37.0	11.2	1.3
CCOc1ccc(N=c2scc(-c3ccccc3)n2CCO)cc1	2.9	18.8	-5.8	97.6*	9.8	-3.9
Nc1c(C(=O)N2CCCCC2)sc(=S)n1-c1ccccc1	0.8	-34.0	-5.7	86.5*	-3.7	4.7
Cc1ccc2cc(C#N)c(NCCNC(=S)NCCCN(C)C)nc2c1C	10.1	-7.4	-0.4	64.2*	11.2	-14.5
COC(=O)CCC[C@H]1CC2(C[C@H](CCCO[Si](C)(C)C(C)(C)C)N1C(=O)OC(C)(C)C)OCCO2	nt	nt	nt	nt	nt	19.8
CCn1c(=S)sc2c(=O)n(CC(=O)Nc3ccc(OC)c(Cl)c3)c(C)nc21	nt	0.9	nt	15.9	-2.1	-3.0
CC1=C(C#N)c2nc(N)c(C#N)c(C)c2/C1=C\c1ccc(OCC(=O)O)c(Cl)c1	nt	-4.2	4.6	71.4*	18.8	4.5
Cc1nnc(N/N=C/c2ccc([N+](=O)[O-])cc2)n1N	4.0	14.8	3.0	4.5	9.3	-1.4
CCOC(=O)CNC(=O)CSc1nc(N)cc(N)n1	0.6	-8.2	-7.0	14.4	-19.1	-4.5
CCOc1ccc(-c2onc(C(F)(F)F)c2-c2cscn2)c(O)c1	8.5	17.4	28.5*	7.4	17.1	-9.4
C[n+]1c2n(c3ccccc31)N=C(c1ccc(-c3ccccc3)cc1)CS2	1.6	-4.4	4.4	44.9	12.2	nt
COc1ccccc1-c1nn2c(C3COc4ccccc4O3)nnc2s1 (centres undefined)	3.2	6.3	1.9	92.1*	14.0	0.2
CC(C)S(=O)(=O)c1cnc(-c2cccnc2)nc1N	nt	2.9	5.9	23.1	17.3	3.7
Cc1cc(C)c2cc(C(c3nnnn3C3CCCC3)N3CCOCC3)c(=O)[nH]c2c1 (centres undefined)	5.2	5.4	7.9	102.7*	29.7	8.9
Cc1cc(OCC(F)(F)C(F)(F)C(F)(F)C(F)(F)C(F)(F)C(F)F)nc(N)n1	7.8	0.9	1.2	21.6	0.2	nt
O=c1[nH]c(CN2CCc3ccccc32)nc2scc(-c3cccs3)c12	8.0	4.6	4.9	63.6*	3.1	-3.0
O=C(c1cc(-n2cnnc2)ccc1Cl)N1CCN(c2nc(-c3ccccc3)cs2)CC1	-21.1	6.2	-6.8	-3.9	-5.0	0.4
CCN(CC)C(=O)c1sc2nc(-c3ccncc3)[nH]c(=O)c2c1C	2.7	-1.9	8.2	16.0	51.9*	2.9
COc1ccc2cc(/C=C3\SC(=S)NC3=O)c(N3CCOCC3)nc2c1	3.3	-3.9	-1.6	-7.4	24.2	4.8
C=CCn1c(Cc2c[nH]c3ccccc23)nnc1SCC(=O)NCc1ccccc1	7.0	3.3	0.3	19.1	-19.3	-2.2
O=C(CCn1c(=O)sc2ccccc21)NC1CCCCC1	nt	-1.5	nt	26.1	9.0	-1.8
O=C(CSc1nc2ccccc2s1)CSc1nc2ccccc2s1	4.7	11.8	3.5	60.4*	14.7	12.9
CCC1(c2ccccc2)NC(=O)N(CC(=O)N(CC(=O)Nc2ccccc2C(F)(F)F)Cc2ccco2)C1=O (centres undefined)	nt	nt	nt	nt	nt	0.7
SMILES	G6PDH CS	M18AAP inhibitor	p97 inhibitor	PHOSPHO1 inh	SUMO HTRF inh	HDAC3 inh
O=C(CSc1nnc2c(n1)[nH]c1ccccc12)Nc1ccc2c(c1)OCO2	-3.4	8.3	0.5	78.5*	27.5	8.3
O=c1c2ccccc2sn1-c1cc(S(=O)(=O)N2CCOCC2)ccc1N1CCOCC1	7.3	30.6*	1.1	-36.1	16.9	17.7
COc1ccc([C@H]2C(C(=O)O)=C[C@@H](C(C)(C)C)N2S(=O)(=O)c2ccccc2)cc1	nt	nt	nt	nt	nt	-1.4
CCc1sc(C(=O)Nc2ncccc2O)cc1C	nt	-0.7	nt	4.5	-5.9	76.0*
CC(=O)Nc1ccc(-c2csc(N/N=C(/C)c3ccccc3)n2)cc1	nt	21.2	8.0	22.5	-5.8	6.3
Cc1ccccc1NC1=C/C(=N\S(=O)(=O)c2ccc(C(=O)O)cc2)c2ccccc2C1=O	nt	-2.2	nt	39.1	88.5*	10.2
CC1CCN(C(=O)CSc2nc3ccccc3c(=O)[nH]2)CC1	13.2	0.5	8.3	11.7	14.4	-3.4
CCc1cc(=O)oc2c3c(cc(OCC(=O)NCCN4CCOCC4)c12)OC(C)(C)CC3	nt	-1.8	nt	44.2	21.7	-93.8
C=CCn1c(N)c(C(=O)Nc2ccccc2)c2nc3ccccc3nc21	-35.8	4.2	9.3	24.2	90.9*	-0.4
O=C(NCC1CCCO1)c1cc(-c2ccc(F)cc2)no1 (centres undefined)	nt	-5.2	nt	16.9	4.8	-1.8
Cc1c(N)c(C(C)(C)C)cc(C(C)(C)C)c1[N+](=O)[O-]	12.8	-1.3	-1.2	-6.9	-28.6	-1.6
CCOC(=O)C1=C(CSc2nc(-c3ccccc3)ccc2C#N)OC(N)=C(C#N)C1c1ccc(OC)cc1 (centres undefined)	5.5	19.3	3.6	-30.4	33.0	6.5
CCN(CC)C1CCN(c2nc3nonc3nc2NCCOC)C1 (centres undefined)	11.4	0.5	2.2	9.7	9.9	7.4
Cc1cccnc1Nc1nc(-c2ccccn2)cs1	53.4*	-4.4	-1.3	-12.9	18.7	-6.3
CCN1CCc2nc(N)sc2C1	-0.1	43.8*	5.1	-76.8	7.8	-0.5
CCN(CC)C1CCN(C(=O)c2ccc(OC3CCN(Cc4ccccn4)CC3)cc2)C1 (centres undefined)	nt	9.6	nt	7.9	-13.2	-1.4
CCn1c(=O)n(CC)c2cc(N3CCCC3)c(NC(=O)c3cccc(Cl)c3)cc21	nt	31.7*	nt	18.5	13.5	-0.3
CCOc1ccc(N2C(=O)c3ccc(C(=O)OCC(=O)N(CC)C4CCS(=O)(=O)C4)cc3C2=O)cc1 (centres undefined)	0.1	5.3	0.5	12.2	53.6*	3.7
NS(=O)(=O)c1ccc(NC(=S)NC(=O)c2ccc(Br)o2)cc1	10.5	8.7	0.3	20.8	11.8	0.3
CCn1c(-c2ccccc2)csc1=Nc1ccc(O)cc1	-2.1	1.4	0.6	-72.9	0.4	7.9
Cc1cccn2c(=O)c3cc(C(=O)NCc4ccco4)c(=N)n(CCOCCO)c3nc12	nt	28.9*	10.0	nt	nt	-158.4
Cc1ccc(-c2n[nH]c(=S)n2/N=C/C=C/c2ccccc2[N+](=O)[O-])cc1	0.6	6.6	-3.9	99.2*	36.3	-1.7
CC1CCC(NC(=O)COC(=O)CCC(=O)c2ccc(Cl)s2)CC1 (centres undefined)	nt	nt	nt	nt	nt	6.8
CN(C)c1ccc(C(=O)n2nnc3ccccc32)cc1	0.5	6.8	-6.2	7.4	5.5	90.6*
CC(=O)N1CCc2cc(S(=O)(=O)NCC(=O)NCc3ccccc3Cl)ccc21	nt	6.9	nt	64.7*	5.9	3.2
